# Most compounds without a hit are left out; they make up all but 3.1% or so of the library.
# Wnt bcat act = activates Wnt/beta-catenin signaling in a reporter cell assay; activation, % at 9.35 µM; activator, plate reader; 300,000 tested, 1.2% active; in the data active = activation above about 30%, passing the limit was not always enough; inconclusive = no clear call, values can overlap the other calls;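 also: 0% = neutral control wells and 100% = positive control wells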
# C2C12 statin = suppressors of simvastatin-induced myotoxicity in C2C12 myotubes; ATP luminescence, 48 h; scaled: DMSO 0, geranylgeraniol control 100; rescue of ATP level, % at 7.49 µM; 330,000 tested, 0.78% active;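 active = mean ATP rescue above about 67%, or every replicate alone reaching that limit, limit read from the data, passing the limit was not always enough; inconclusive = no clear call, values can overlap the other calls; inactive = mean under the limit and some replicate under it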;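 also: myotubes were challenged with 10 µM simvastatin during compound exposure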
# esBAF inh = SWI/SNF esBAF complex inhibition; reporter increase, % at 12.5 µM; 350,000 tested, 2% active; mouse ES cells, Bmi1-luciferase knock-in reporter, 24 h; 100% = twice the neutral-well signal; AID 602393; in the data active = activation above about 40%; inconclusive = no clear call, values can overlap the other calls;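 also: 0% = median of the plate's neutral control wells and 100% = double that signal; a rise in the Bmi1 reporter signal indicates esBAF inhibition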
# MITF TRPM1 HTS = MITF TRPM1 promoter activation in melanoma cells; SK-MEL-5 TRPM1-promoter luciferase, 24 h; % of positive control, neutral wells = 0; activation, % at 12.5 µM; 300,000 tested, 0.75% active; AID 588334;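 active = mean activation of at least 80% with every replicate also reaching 80%; inconclusive = mean reaches 80% but some replicate falls short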;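 also: 0% = neutral control wells and 100% = parthenolide positive control wells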
# Rtt109 HAT inh = C. albicans Rtt109 histone acetyltransferase inhibition; 330,000 tested, 0.16% active; inhibition, % at 34.9 µM; AID 540336; purified Rtt109/Vps75, ThioGlo CoA-SH fluorescence, 4 h; Q5AAJ8;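 active = inhibition of at least 50% in every replicate; inconclusive = best replicate reaches 50% inhibition but some replicates fall short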
# Target sequence (Q5AAJ8 whole entry, looked up): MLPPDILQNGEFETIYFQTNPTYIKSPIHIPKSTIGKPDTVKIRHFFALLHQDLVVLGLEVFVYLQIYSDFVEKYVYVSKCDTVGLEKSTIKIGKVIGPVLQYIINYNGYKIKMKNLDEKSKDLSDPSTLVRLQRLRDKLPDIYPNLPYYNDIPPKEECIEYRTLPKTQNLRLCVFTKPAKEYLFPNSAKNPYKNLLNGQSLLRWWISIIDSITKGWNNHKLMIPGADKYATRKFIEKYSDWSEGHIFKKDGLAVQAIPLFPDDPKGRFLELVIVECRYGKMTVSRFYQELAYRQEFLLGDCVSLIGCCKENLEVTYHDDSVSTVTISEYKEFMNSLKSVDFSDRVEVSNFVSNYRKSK
# * = called active by the depositor; ? = inconclusive; / = no result shown; ! = a repeat was not active.
SMILES,Wnt bcat act,C2C12 statin,esBAF inh,MITF TRPM1 HTS,Rtt109 HAT inh
COc1ccc2nc(NC(=O)Nc3ccccc3)sc2c1,56.3*!,3.8,-29.0,68.0,-4.0
Cn1ccsc1=NC(=O)c1ccc(Cl)c([N+](=O)[O-])c1,11.3,-0.6,83.1*,56.2,4.7
COc1ccc(C2CC(=O)C(C=NCCCN3CCOCC3)=C(O)C2)cc1 (stereo not given),-3.7,8.4,-9.4,6.8,-0.8
O=C(Nc1ccc(NC(=O)c2cccs2)cc1Cl)c1ccco1,45.8*,/,/,60.5,-1.9
CCCNC(=O)Nc1ccc2c(c1)C(=O)N(C)C[C@H](OC)[C@H](C)CN(Cc1ccc(-c3ccccn3)cc1)[C@@H](C)CO2,/,-4.8,-5.4,/,/
CCOc1cc(C2C(C(=O)N3CCCCC3)=C(C)NC3=C2C(=O)CC(C)(C)C3)ccc1O (stereo not given),54.4*,-4.7,-0.2,-5.5,0.2
COCCNC(=O)C(c1ccc(O)cc1)N(Cc1ccccc1)C(=O)CCC(=O)Nc1ccccn1 (stereo not given),-4.2,2.1,0.0,0.3,58.2*
CCCCNC(=O)C1CC(c2cccc(F)c2)=NO1 (stereo not given),31.9*,2.0,84.8*,89.5*,2.3
COc1cc(CO)ccc1OCc1ccc(Cl)nc1,36.3*,-0.9,57.0*,/,-0.1
COc1ccc2c(c1)CCc1c(C(=O)N(C)c3ccccc3)noc1-2,?,-13.6,55.5*,54.9,-6.5
COc1c(C(=O)NNC(=O)c2ccccc2Cl)csc1Br,41.0*,/,/,/,-4.3
N/C(=N\C(=S)Nc1ccc2c(c1)OCO2)c1ccccc1,4.6,-5.8,64.2*,/,/
CN(C(=O)c1cncc(Br)c1)C1C2CC3CC(C2)CC1C3 (stereo not given),2.5,2.8,16.9,19.3,59.2*
CCNC(=O)[C@H]1[C@H](CO)[C@H]2Cn3c(ccc(/C=C/c4ccccc4)c3=O)[C@@H]1N2,/,-5.8,7.4,/,/
C[C@@H]1CCCCO[C@H](CN(C)C)[C@H](C)CN([C@H](C)CO)C(=O)c2cc(NC(=O)Nc3cccc4ccccc34)ccc2O1,/,-349.3,-4.5,/,/
COc1ccc(NC(=O)CN(C)C(=O)C2(c3ccccc3)CCCC2)cc1,-1.7,0.9,55.2*,-39.9,-5.0
COc1ccccc1OCC(=O)N/N=C/C=C/c1ccc([N+](=O)[O-])o1,68.9*,/,/,-75.2,4.3
CC(C)(C)C(=O)NC(=S)Nc1sc2c(c1C(N)=O)CCC2,6.6,/,2.6,63.9,-6.1
O=C(OCC(=O)N1CCCCC1)c1c[nH]c2ccccc12,27.3,-0.3,35.1,94.0*,1.4
Cc1ccc(C(=O)Nc2ccc3cn[nH]c3c2)cc1S(=O)(=O)N1CCCCC1,17.9,?,75.3*,12.0,-2.0
COc1ccc(NC(=O)CSc2ccccn2)c([N+](=O)[O-])c1,38.9*,-2.7,?,/,/
C[C@H](O)C#Cc1ccc2c(c1)O[C@H](CN(C)C(=O)Nc1ccccc1)[C@@H](C)CN([C@H](C)CO)S2(=O)=O,/,-2.8,-5.2,/,/
O=C(CCN1CCCCC1)NCC[C@@H]1CC[C@@H](NC(=O)C2CCCC2)[C@H](CO)O1,/,-3.0,-4.0,/,/
CO[C@@H]1CN(C)C(=O)c2cc(NS(=O)(=O)c3ccc(C)cc3)ccc2OC[C@@H](C)NC[C@@H]1C,/,5.7,-1.1,/,/
CCNC(=O)[C@H]1[C@H](CO)[C@H]2Cn3c(ccc(-c4cccc(F)c4)c3=O)[C@H]2N1Cc1nccs1,/,14.4,-7.9,/,/
SMILES,Wnt bcat act,C2C12 statin,esBAF inh,MITF TRPM1 HTS,Rtt109 HAT inh
CN(Cc1ccccc1)C(=O)c1[nH]cnc1C(=O)Nc1ccc(Cl)cc1,3.2,19.0,39.8,5.4,12.4
NC(=S)Nc1ccc2c(c1)OCO2,3.7,/,/,2.6,-8.4
CN1CCN(/C=N/c2sc3c(c2C#N)CCCCC3)CC1,/,-10.5,80.5*,66.0,-12.4
O=C(C[C@@H]1CC[C@H]2[C@@H](COC[C@H](O)CN2C(=O)Cc2ccccc2)O1)NC1CCCC1,/,-8.7,-1.8,/,/
COc1ccc(-c2cc(C(=O)NC3CCCC3)no2)cc1,18.5,-31.2,7.1,67.0,4.0
CCN(CC)c1ccc2cc(-c3nc4ccccc4n3C)c(=O)oc2c1,/,-213.9,16.1,6.0,-17.4
COc1ccc2oc3cc(C)[n+]([O-])c(-c4ccc(Cl)cc4)c3c2c1,/,/,/,-26.6,0.0
Cc1cccc(C(=O)Nc2nnc(S(=O)(=O)N3CCOCC3)s2)c1,-0.7,-19.0,9.5,21.3,-1.9
Cc1ccc(S(=O)(=O)Nc2ccc3c(c2)C(=O)N([C@@H](C)CO)C[C@@H](C)[C@@H](CN(C)CC2CCCCC2)OCCCC[C@H](C)O3)cc1,/,/,0.2,/,/
CC1(C)CC(=O)C=C(c2ccc(CO)cc2)C1=O,-1.6,-0.6,-6.8,/,/
Cc1ccc(N(C(=O)C2CCC(=O)N2)C2(C(=O)NC3CCCCC3)CCCCC2)cc1 (stereo not given),5.9,119.3*,-0.3,-9.8,-9.8
CCNC(=O)NC(=O)COC(=O)c1ccccc1SCC(=O)NC(=O)NCC,53.1*,/,/,22.0,-32.0
O=C1CCC([N+](=O)[O-])C(c2ccc(Cl)cc2Cl)N1 (stereo not given),/,70.2*,-0.5,-12.0,-2.1
COc1ccc(Nc2nc3ccccc3n2C)cc1,40.9*,-2.7,-7.1,65.1,-11.0
N/C(=N\OC(=O)c1ccco1)c1ccc(Cl)cc1,64.6*,-4.3,?,56.3,-3.0
CCc1ccc(Nc2ncnc3nc[nH]c23)cc1,46.8*,-5.4,8.3,96.4*,-5.8
O=c1c(O)c(-c2ccccc2)oc2ccccc12,-1.3,-12.4,24.1,21.3,-9.6
CNC(=O)c1ccsc1NC(=O)c1ccc2c(c1)CCCC2,19.5,/,56.1*,51.6,2.6
Cc1ccccc1OCCSCc1nc2ccccc2[nH]1,-3.2,/,/,5.4,27.6
CC(=Nc1ccc(C)c(C)c1)C1=C(O)CSC1=O,/,3.4,51.3*,132.0*,0.2
Nc1nc(COC(=O)c2ccco2)nc(Nc2ccccc2)n1,10.2,4.8,47.8*,/,/
COc1ccc(S(=O)(=O)Nc2ccc3c(c2)C(=O)N([C@H](C)CO)C[C@@H](C)[C@@H](CN(C)S(C)(=O)=O)OCCCC[C@@H](C)O3)cc1,/,/,-1.4,/,/
Cc1ccc(-n2nnnc2SCC(=O)NC(=O)Nc2ccc3c(c2)OCCO3)cc1,7.5,7.6,?,31.7,0.3
O=C(NCC[C@H]1CC[C@@H](NS(=O)(=O)Cc2ccccc2)[C@H](CO)O1)C1CCC1,/,6.4,-1.2,/,/
O=C(NCc1ccccn1)c1cc(-c2ccccc2)nc2ccccc12,-1.1,/,/,5.5,4.3

# Screening results from PubChem.
